In PubChem BioAssay (NCI):
Compounds without any hit were thinned out: in the full panel of roughly 79,000, 15% have a hit. A number with no mark means an inactive call. Activity calls are given as the source filed them. No stated cut-off is given here; in the data, active means growth inhibition above about 70%; inactive means the rest.

assay: NCI Yeast Anticancer Drug Screen. Data for the mlh1 rad18 strain (AID 175); conditions: S. cerevisiae mlh1 rad18 strain growth inhibition; at 50.0 µM; stronger effect = higher value
How it was run: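 Read-out is yeast growth inhibition, calculated against vehicle-only controls. The compound was applied to a strain engineered with DNA damage repair alterations.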

| Structure (SMILES) | growth inhibition |
| --- | --- |
| CCOC(=O)C[P+](c1ccc(C)cc1)(c1ccc(C)cc1)c1ccc(C)cc1 | 93.5% (active) |
| O=C(NCCl)Nc1ccccc1 | 66% |
| O=c1[nH]c2ccccc2c2cccc(F)c12 | 86.7% (active) |
| O=C(c1c(F)c(F)c(F)c(F)c1F)N1CCN(C(=O)c2c(F)c(F)c(F)c(F)c2F)C1=S | 91.2% (active) |
| O=C(CNS(=O)(=O)Cc1ccccc1)NCC(=O)NNc1ccccc1 | 81.7% (active) |
| CC1(C)C(=O)N(CCCCCCN2C(=O)C(C)(C)c3ccccc32)c2ccccc21 | 78.5% (active) |
| CC(=O)Nc1cccc2c1ccc1ccc3ccccc3c12 | 71% (active) |
| COc1ccc(-c2noc(=O)c3ccccc23)cc1 | 1.35% |
| c1ccc([B-](c2ccccc2)(c2ccccc2)c2ccccc2)cc1 | 98.5% (active) |
| CCc1cccc(C)c1N1C(=O)C(=O)C(c2nc3ccccc3o2)/C(=N\NS(=O)(=O)c2ccc(C)cc2)C1=O (centres undefined) | 0.25% |
| Cc1ccc(-[n+]2cc([O-])on2)cc1 | 28.4% |
| CCOC(=O)C(Cc1cn(S(=O)(=O)c2ccccc2)c2ccccc12)(NC(C)=O)C(=O)OCC | 75.5% (active) |
| CC(=O)N1C=C2CCC3c4ccccc4NC3C2CC1 (centres undefined) | 19.1% |
| O=c1cccccc1[O-].O=c1cccccc1[O-].O=c1cccccc1[O-].[Ce+3] | 88.5% (active) |
| CC(=O)OC(C#N)CC(C)(C)/[N+]([O-])=[N+](\[O-])C(C)(C)CC(C#N)OC(C)=O (centres undefined) | 80% (active) |
| O=C(O)C1(Cc2ccc3c(c2)CCC3)Cc2cc3c(cc2C1)CCC3 | 80.1% (active) |
| COC(=O)C12OCC34C(CC5C(C)C6=CC(=O)OC6=CC5(C)C3C(O)C1O)OC(=O)C(OC(C)=O)C24 (centres undefined) | -22% |
| O=S(=O)(c1cc(Cl)ccc1Cl)N1CCc2ccccc2C1 | -9.85% |
| CSC(=S)n1nc(-c2cccs2)c(N=Nc2ccc(Cl)cc2)c1C(F)(F)F | 96.1% (active) |
| O=[N+]([O-])C1=Cc2ccccc2S(=O)(=O)CC1 | 97.9% (active) |

| Structure (SMILES) | growth inhibition |
| --- | --- |
| COc1ccc(/C=N/n2c(C)nc3c(sc(=S)n3-c3ccccc3)c2=O)cc1 | 10.8% |
| Fc1ccc(NC(=S)SCc2ccccc2)cc1F | 99.2% (active) |
| O=[N+]([O-])c1cccc2c1[nH]c1c(-c3ccccc3)nccc12 | 89.8% (active) |
| CCOC(=O)CC(=O)/C=C/c1ccncc1 | 0.7% |
| c1ccc([P+](c2ccccc2)(c2ccccc2)C2CCCC2)cc1 | 98.5% (active) |
| COc1cc(Cc2n[nH]c(=S)n2-c2ccccc2)c(S(N)(=O)=O)cc1OC | 11.4% |
| CCCCCN(CCCCC)CCNc1ccc(C)c2sc3ccccc3c(=O)c12 | 97% (active) |
| COC(=O)[C@@]12OC[C@]34[C@H]([C@@H](O)[C@@H]1O)[C@@]1(C)CC(=O)C(O)=C(C)[C@@H]1C[C@H]3OC(=O)[C@H](OC(=O)C(Cc1ccccc1)NC(=O)OC(C)(C)C)[C@@H]24 (some centres undefined) | -65.6% |
| CC(=O)Nc1ccc(C(=O)C(C)Br)cc1 (centres undefined) | -30.8% |
| COc1ccc2c(c1)[n+]([O-])c(C(N)=O)c(N)[n+]2[O-] | 99.2% (active) |
| Cc1c2c(c(C)c3c4c(oc13)CCCC4)C=NCC2 | 80.1% (active) |
| CC1C(C(=O)O)CC([N+](=O)[O-])C(Cl)C1[N+](=O)[O-] (centres undefined) | 54.6% |
| CCN(CC)c1ccc(N=C2C=C(C(=O)Nc3cccc(Cl)c3)C(=O)c3ccccc32)c(C)c1 | -27.2% |
| C[N+](C)(C)CCN(Cc1cccs1)c1ccccn1 | -2.15% |
| O=C(c1ccccc1)c1c(CO[N+](=O)[O-])n([O-])c2ccccc2[n+]1=O | 98.8% (active) |
| CCC[C@H]1[C@H](CCC)[C@@]2(OC(=O)C3=C2CCC=C3)[C@]12OC(=O)C1=C2CCC=C1 | 89.8% (active) |
| O=C(CC(=O)c1ccccc1NC1=Cc2ccccc2C(=O)C1=O)C(=O)NC1=C(Cl)C(=O)c2ccccc2C1=O | 86.2% (active) |
| C=CC[P+](CC[P+](CC=C)(c1ccccc1)c1ccccc1)(c1ccccc1)c1ccccc1 | 52.2% |
| NCC1CCNCC1 | -4% |
